Experimental data published in the supplement of paper PMC6555819.

Experiments:
Test in all cases: PBM binding z-score (relative to random genomic background probes); higher = stronger binding; sequences stand for … in GC…GCGATTGACAGCGTAGAATGAAGG
[1] = tested on: FXR:RXRa (NR concentration 270 nM, RXRa partner concentration 90 nM)
Outline: (§1)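 The probes on custom Agilent 4×180K protein-binding microarrays were double-stranded, with 34-nt variable regions bearing direct-repeat seeds, single-nucleotide variants, half-site ablations and random human genomic background sequences. Incubation lasted 1 h with ligand-free nuclear receptor dimers in PBS pH 7.4, 2% milk, 0.02% Triton X-100, 1 mM DTT, 0.2 mg/mL BSA and 0.4 mg/ml salmon testes DNA. Antibodies against each partner (one per run) detected bound dimers, and fluorescence scans were regression-normalized. Binding z-scores take the random background probes as reference.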

[2] = tested on: LXRa:RXRa (NR concentration 270 nM, RXRa partner concentration 90 nM)
Outline: as §1

[3] = tested on: LXRa homodimer (NR concentration 270 nM)
Outline: as §1

[4] = tested on: LXRb:RXRa (NR concentration 270 nM, RXRa partner concentration 90 nM)
Outline: as §1

[5] = tested on: LXRb homodimer (NR concentration 270 nM)
Outline: as §1

[6] = tested on: PPARa:RXRa (NR concentration 270 nM, RXRa partner concentration 90 nM)
Outline: as §1

[7] = tested on: PPARg:RXRa (NR concentration 180 nM, RXRa partner concentration 90 nM)
Outline: as §1

[8] = tested on: PPARg:RXRa 270nM:90nM, anti-RXR (NR concentration 270 nM, RXRa partner concentration 90 nM)
Outline: as §1

[9] = tested on: PPARg:RXRa 30nM:10nM, anti-RXR (NR concentration 30 nM, RXRa partner concentration 10 nM)
Outline: as §1

[10] = tested on: PPARg:RXRa 90nM:30nM, anti-RXR (NR concentration 90 nM, RXRa partner concentration 30 nM)
Outline: as §1

[11] = tested on: PPARg:RXRa DBDmut IVT, anti-RXR (DBD mutation: RXRa K156A/R161A, NR concentration 270 nM, RXRa partner concentration 90 nM)
Outline: as §1

[12] = tested on: PPARg:RXRa IVT, anti-PPARg (NR concentration 270 nM, RXRa partner concentration 90 nM)
Outline: as §1

[13] = tested on: PPARg DBDmut:RXRa IVT, anti-PPARg (DBD mutation: PPARg1 K132A/R137A, NR concentration 270 nM, RXRa partner concentration 90 nM)
Outline: as §1

[14] = tested on: PPARg DBDmut IVT, anti-PPARg (DBD mutation: PPARg1 K132A/R137A, NR concentration 270 nM)
Outline: as §1

[15] = tested on: PPARg homodimer (NR concentration 180 nM)
Outline: as §1

[16] = tested on: PXR:RXRa (NR concentration 270 nM, RXRa partner concentration 90 nM)
Outline: as §1

[17] = tested on: PXR homodimer (NR concentration 270 nM)
Outline: as §1

[18] = tested on: RARa:RXR (NR concentration 270 nM, RXRa partner concentration 90 nM)
Outline: as §1

[19] = tested on: RARa homodimer (NR concentration 270 nM)
Outline: as §1

[20] = tested on: RARb:RXRa (NR concentration 270 nM, RXRa partner concentration 90 nM)
Outline: as §1

AGAATGATGTTATACGTAGATCAGGGAAGAAAGT
PBM binding z-score [1]: -0.301
PBM binding z-score [2]: -0.398
PBM binding z-score [3]: -0.0367
PBM binding z-score [4]: -0.288
PBM binding z-score [5]: -0.0572
PBM binding z-score [6]: -0.192
PBM binding z-score [7]: 0.88
PBM binding z-score [8]: -0.156
PBM binding z-score [9]: 0.198
PBM binding z-score [10]: -0.0681
PBM binding z-score [11]: -0.521
PBM binding z-score [12]: -0.0838
PBM binding z-score [13]: 1.57
PBM binding z-score [14]: 1.74
PBM binding z-score [15]: -0.218
PBM binding z-score [16]: -0.0656
PBM binding z-score [17]: 0.403
PBM binding z-score [18]: -0.276
PBM binding z-score [19]: -0.0154
PBM binding z-score [20]: -0.18

CCAGACAGGTGAAAGGTACCTCAGTCTGGTACGC
PBM binding z-score [1]: -0.0455
PBM binding z-score [2]: 0.27
PBM binding z-score [3]: -0.338
PBM binding z-score [4]: 0.286
PBM binding z-score [5]: -0.978
PBM binding z-score [6]: 2.28
PBM binding z-score [7]: 3.4
PBM binding z-score [8]: 4.94
PBM binding z-score [9]: 2.26
PBM binding z-score [10]: 4.17
PBM binding z-score [11]: 1.66
PBM binding z-score [12]: 1.96
PBM binding z-score [13]: -0.554
PBM binding z-score [14]: -0.542
PBM binding z-score [15]: 0.247
PBM binding z-score [16]: 0.109
PBM binding z-score [17]: -0.251
PBM binding z-score [18]: 0.49
PBM binding z-score [19]: -0.2
PBM binding z-score [20]: 0.786

TCTCGGAGTACACGAAGGTCAGAGCTTTCCAGAG
PBM binding z-score [1]: 0.57
PBM binding z-score [2]: 0.884
PBM binding z-score [3]: -0.152
PBM binding z-score [4]: 1.09
PBM binding z-score [5]: -1.07
PBM binding z-score [6]: 1.84
PBM binding z-score [7]: 0.351
PBM binding z-score [8]: 1.35
PBM binding z-score [9]: 1.91
PBM binding z-score [10]: 1.7
PBM binding z-score [11]: 1.19
PBM binding z-score [12]: 0.734
PBM binding z-score [13]: -1.26
PBM binding z-score [14]: -1.48
PBM binding z-score [15]: 1.11
PBM binding z-score [16]: 2.01
PBM binding z-score [17]: 0.814
PBM binding z-score [18]: 2
PBM binding z-score [19]: -0.696
PBM binding z-score [20]: 2.58

TCGAGTAGGTTACCGATGGGGCATTCAGCTTTCT
PBM binding z-score [1]: 0.211
PBM binding z-score [2]: 0.803
PBM binding z-score [3]: -0.358
PBM binding z-score [4]: 0.678
PBM binding z-score [5]: -0.864
PBM binding z-score [6]: 1.29
PBM binding z-score [7]: 0.217
PBM binding z-score [8]: 1.3
PBM binding z-score [9]: 1.26
PBM binding z-score [10]: 1.3
PBM binding z-score [11]: 3.39
PBM binding z-score [12]: 2.48
PBM binding z-score [13]: -0.681
PBM binding z-score [14]: -0.945
PBM binding z-score [15]: -0.276
PBM binding z-score [16]: -0.00678
PBM binding z-score [17]: -0.759
PBM binding z-score [18]: 0.377
PBM binding z-score [19]: -0.625
PBM binding z-score [20]: 0.88

TCTTGTAGATCAACAGGTGGTTAAGAAAGATCGA
PBM binding z-score [1]: -0.0557
PBM binding z-score [2]: 0.0664
PBM binding z-score [3]: -0.0924
PBM binding z-score [4]: -0.247
PBM binding z-score [5]: -0.293
PBM binding z-score [6]: 0.436
PBM binding z-score [7]: -0.255
PBM binding z-score [8]: 1.22
PBM binding z-score [9]: 2.58
PBM binding z-score [10]: 1.8
PBM binding z-score [11]: 1.73
PBM binding z-score [12]: 0.582
PBM binding z-score [13]: 0.605
PBM binding z-score [14]: 0.677
PBM binding z-score [15]: 0.713
PBM binding z-score [16]: -0.0683
PBM binding z-score [17]: 0.00391
PBM binding z-score [18]: 0.0313
PBM binding z-score [19]: 0.688
PBM binding z-score [20]: -0.0604

CGAACTAGGTGAGAACAGGACAGTGAAGGATGAT
PBM binding z-score [1]: -0.071
PBM binding z-score [2]: -0.292
PBM binding z-score [3]: -0.107
PBM binding z-score [4]: -0.534
PBM binding z-score [5]: -0.796
PBM binding z-score [6]: 1.57
PBM binding z-score [7]: 2.76
PBM binding z-score [8]: 2.11
PBM binding z-score [9]: 0.836
PBM binding z-score [10]: 1.12
PBM binding z-score [11]: 6.37
PBM binding z-score [12]: 5.97
PBM binding z-score [13]: 0.979
PBM binding z-score [14]: 0.431
PBM binding z-score [15]: 0.246
PBM binding z-score [16]: 0.0752
PBM binding z-score [17]: 0.241
PBM binding z-score [18]: 0.486
PBM binding z-score [19]: 0.275
PBM binding z-score [20]: 0.285

AGTCAAAGTTCAAGACGAGGTAACGTAAAGCACG
PBM binding z-score [1]: 6.21
PBM binding z-score [2]: 5.72
PBM binding z-score [3]: 2.72
PBM binding z-score [4]: 3.19
PBM binding z-score [5]: 0.519
PBM binding z-score [6]: 4.72
PBM binding z-score [7]: 6.2
PBM binding z-score [8]: 6.17
PBM binding z-score [9]: 3.81
PBM binding z-score [10]: 5.35
PBM binding z-score [11]: 0.127
PBM binding z-score [12]: 2.85
PBM binding z-score [13]: 1.37
PBM binding z-score [14]: 1.3
PBM binding z-score [15]: 3.22
PBM binding z-score [16]: 4.49
PBM binding z-score [17]: 2.5
PBM binding z-score [18]: 4.02
PBM binding z-score [19]: 1.38
PBM binding z-score [20]: 4.84
